Assay outcomes as filed in PubChem BioAssay.
Most compounds without a hit are left out; they make up all but 8.2% or so of the library.
ELG1 repair inh = inhibitors of ELG1-dependent DNA repair in HEK293T cells | AID 504467 | HEK293T ELG1-luciferase reporter, luminescence, 16 h; DNA damage induced by 5-fluorouridine | 330,000 compounds, 2.3% hits | Potency, µM (doses to about 46.1 µM), usual class: inhibitors; also: nearly all actives have a fitted effect of over 55% in size
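Step one: seed 2,000 cells per well. Step two: pin-transfer compound or DMSO alongside 5-fluorouridine. Step three: incubate 16 hr, 37 °C, 5% CO2. Step four: add ONE-Glo, wait 30 min, read luminescence.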
KB-V1 cytotox = KB-V1 MDR subline cytotoxicity | AID 1347076 | 400,000 compounds, 3.4% hits | Potency, µM (highest dose often 46.1 µM), most hits filed as cytotoxic | KB-V1 MDR cells viability, CellTiter-Glo, 72 h; also: nearly all actives have a fitted effect of over 60% in size
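Cytotoxicity toward P-gp-expressing KB-V1 cells was determined as loss of CellTiter-Glo luminescence after 72 h at 37 degrees C. Compounds were tested in quantitative HTS format across a concentration range, with curves fitted to normalized data.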
SW480 rereplic = DNA re-replication induction in SW480 cells. SW480 DNA re-replication, Hoechst DNA content imaging, 48 h. Potency, µM (highest dose often 46.1 µM), most hits filed as activators. 340,000 compounds, 1.8% hits. AID 624297; also: nearly all actives have a fitted effect of over 55% in size
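Quantitative HTS format with DMSO vehicle controls; 48 hr drug incubation at 37 C, then 40 min Hoechst staining and scanning imager measurement at 405 nm excitation.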
KB-3-1 tox = kills parental KB-3-1 adenocarcinoma cells. KB-3-1 viability, CellTiter-Glo ATP luminescence, 72 h. Potency, µM (highest dose often 46.1 µM), hits mostly cytotoxic. 400,000 compounds, 1.4% hits; also: nearly all actives have a fitted effect of over 60% in size
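72 h, 37 °C compound treatment of KB-3-1 parental cells; CellTiter-Glo added, 10 min, luminescence read. Data corrected against DMSO-only plates and normalized before curve fitting.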
MCF10A rerep = induces DNA re-replication in MCF 10a normal breast cells; 350,000 compounds, 2.9% hits; Potency, µM (top dose mostly 46.1 µM), actives largely listed as activators; MCF 10A DNA re-replication, Hoechst nuclear intensity, 48 h; also: nearly all actives have a fitted effect of over 50% in size
Hits are given with their value; - = inactive; ? = inconclusive; . = no result given. Calls follow the shape of the dose curve; as a rule, active = well fitted curve in the direction sought with a large enough effect; inconclusive = small, poorly fitted or top-dose-only effect, or another doubt; inactive = no such curve, though single readings can be large; an effect the other way counts as inactive or inconclusive.

SMILES	ELG1 repair inh	KB-V1 cytotox	SW480 rereplic	KB-3-1 tox	MCF10A rerep
COc1ccc(S(=O)(=O)NCc2ccc(C(=O)N3CCN(Cc4ccccc4)CC3)cc2)cc1	?	-	-	-	-
Cc1ccc(C)c(NC(=O)Cc2csc(-c3ccccc3)n2)c1	-	-	-	-	-
O=C(NC(=S)Nc1ccc(Cl)cn1)C(c1ccccc1)c1ccccc1	?	?	?	18.4µM	14.6µM
CCN(CC(=O)NC(C)(C)C)Cc1cc(=O)n2c(-c3ccccc3)csc2n1	-	-	-	-	-
O=C(Nc1cccc(Nc2ccccc2)c1)c1cnn2c1NC(=C1CC1)C=C2C(F)F	.	-	.	-	.
CS(=O)(=O)C1=NSC2=NC(=O)/C(=C\c3ccc(-c4ccccc4)o3)C(=N)N21	-	.	-	.	-
Cc1cccn2c(=O)c3cc(C(=O)NC4CCS(=O)(=O)C4)n(Cc4ccccc4)c3nc12 (centres undefined)	-	-	2.59µM	-	13µM
Cc1cc(=O)oc2cc(NC(=O)C(C)Oc3ccc(F)cc3)ccc12 (centres undefined)	-	-	-	-	-
Oc1c(Cl)cc(Cl)cc1C1=NNC(c2ccc(Cl)cc2)C1 (centres undefined)	-	?	?	-	16µM
CCOC(=O)CCc1c(C)c2ccc(OC3CCCCC3=O)c(C)c2oc1=O (centres undefined)	?	-	-	-	-
Cc1ccc(OCc2nnc(SCC(=O)Nc3cccc4ccccc34)n2-c2ccccc2)cc1	?	?	-	-	18µM
COc1ccc(C2c3[nH]c4ccc(OC)cc4c3CCN2C(=O)Nc2ccccc2)cc1 (centres undefined)	.	?	.	10.3µM	.
O=C(NCCS(=O)(=O)NC1CCCC1)c1ccc(F)cc1	-	-	-	-	?
COc1ccc(/C=C\c2nccc3c2[nH]c2ccccc23)cc1	.	-	.	-	.
CCCC(=O)N1CCN(Cc2nc3cc([N+](=O)[O-])ccc3n2C)CC1	-	-	7.31µM	-	-
C#C[C@]1(O)CCC2C3CCC4=CC(=O)CC[C@@H]4C3CC[C@@]21C (some centres undefined)	-	2.91µM	-	?	-
Cc1cc(C)n2nc(C(=O)N/N=C/c3c4ccccc4cc4ccccc34)nc2n1	?	?	?	-	8.2µM
CCCCCCCCNC(=O)/C(C#N)=C/c1ccc2c(c1)OCCO2	-	-	-	-	?
COc1ccc(-c2c(C)nn3c(N4CCC(C(=O)NCCN(C)C)CC4)cc(C)nc23)cc1OC	-	-	-	-	-
CN(Cc1ccc(Cl)cc1Cl)C(=O)Cc1ccc(S(=O)(=O)N2CCOCC2)s1	.	?	.	-	.
CCCn1nnnc1-c1ccc(Cl)cc1	-	-	-	-	-
CN(CC(=O)Nc1ccc(OC(F)(F)F)cc1)C(=O)c1ccccc1SCC(=O)N1CCCC1	.	7.31µM	-	16.4µM	-
Ic1ccc(Nc2nc(NCCN3CCOCC3)nc(N3CCCC3)n2)cc1	.	?	.	-	.
Cn1nc(-c2ccccc2)cc1NC(=O)[C@@H]1O[C@H](CO)[C@H](O)[C@H](O)[C@H]1O	.	-	.	-	.
Cc1nc2ccn(Cc3cccnc3)c(=O)c2cc1C(=O)NCc1ccc(Cl)cc1	.	-	.	?	.
SMILES	ELG1 repair inh	KB-V1 cytotox	SW480 rereplic	KB-3-1 tox	MCF10A rerep
CCn1c(=O)c2cc(S(=O)(=O)NCc3ccccc3)ccc2n(CC)c1=O	-	15µM	-	-	-
O=C(CCNS(=O)(=O)c1ccccc1)N1CCN(C(c2ccccc2)c2ccccc2)CC1	23µM	.	.	.	.
CCOC(=O)C(CC)/C(C)=N\NC(=O)c1ccccc1O (centres undefined)	-	2.06µM	?	?	?
CN(CC(=O)NCCc1ccc(S(N)(=O)=O)cc1)Cc1ccc(Cl)cc1Cl	-	16.4µM	-	?	-
COc1ccc(CCNC(=O)CSc2ccc3ccccc3c2)cc1OC	-	23.1µM	-	-	-
CCc1nnc(NC(=O)c2sc3nc4c(cc3c2N)CCCCCC4)s1	?	-	?	-	18µM
Cc1ccc(S(=O)(=O)CS(=O)(=O)c2ccc(C)cc2)cc1	.	?	-	-	-
O=c1c2cc(NC(=S)NC3CCCC3)ccc2nc2n1CCCCC2	-	21µM	-	-	-
COc1ccc(Cl)cc1Cn1c(C)c(C(=O)NCc2cccc(Cl)c2)sc1=O	.	14.6µM	.	-	.
COc1ccc(NC(=O)/C(=C\c2ccco2)NC(=O)c2ccco2)cc1	-	-	-	-	-
O=C(N/N=C/c1ccccc1Br)c1ccc(CSc2cccc3cccnc23)cc1	20.6µM	-	-	-	-
O=C(Nc1nccs1)C1CCN(S(=O)(=O)c2cccs2)CC1	-	-	-	-	-
Cc1ccc(S(=O)(=O)c2ccc([N+](=O)[O-])o2)cc1	.	13µM	?	?	?
O=C(Nc1cc(S(=O)(=O)N2CCOCC2)ccc1N1CCCCC1)c1ccccc1	?	5.2µM	-	-	-
O=c1[nH]c(SCc2nc3ccccc3c(=O)n2-c2ccccc2C(F)(F)F)nc2ccccc12	18.4µM	?	-	-	?
COC(=O)C[C@H]1C[C@H]2c3cc(NC(=O)NC4CCCC4)ccc3O[C@H]2[C@@H](CO)O1	.	-	.	-	.
O=C(Nc1ccc2c(c1)CCC2)c1cccc(OC(F)F)c1	.	-	-	-	-
O=C(c1ccc(S(=O)(=O)N2CCCCCC2)cc1)N1CCN(Cc2ccccc2)CC1	?	?	-	-	-
CCOc1ccc(OCCN2C(=O)c3ccccc3C2=O)cc1	8.2µM	-	-	-	-
O=C(c1cccc(Cl)c1)N1CCN(Cc2ccc3c(c2)OCO3)CC1	?	-	-	-	-
CCC(O)(CC)C(=O)N/N=C/c1cc(Br)cc(Br)c1O	23.1µM	-	?	?	?
COC(=O)C[C@H]1c2ccccc2S(=O)(=O)N1c1cccc(OC)c1	.	-	-	-	-
COc1ccc(NC(=O)CN(C)C(=O)Cc2ccc3c(c2)OCCO3)cc1	-	?	-	-	-
CCN(CC)c1ccc(/C=N/NC(=O)OC)c(O)c1	?	?	-	-	-
Cc1cccc(Nc2nc(N)nc(CN3CCN(Cc4ccc5c(c4)OCO5)CC3)n2)c1	?	15µM	-	-	-
SMILES	ELG1 repair inh	KB-V1 cytotox	SW480 rereplic	KB-3-1 tox	MCF10A rerep
COc1cccc(-c2cnc3c(NC=O)cc(-c4ccccc4)cn23)c1	.	7.31µM	.	5.17µM	.
Cc1csc2c1c(=O)n(O)c(=O)n2Cc1ccccc1	.	-	.	-	.
Cc1ccc(C(=O)C2CCN(CC(=O)NC3CCCCC3)CC2)cc1	?	13µM	-	-	-
CCn1c2ccccc2c2cc(NC(=O)COC(=O)c3cc(OC)c(OC)cc3OC)ccc21	9.2µM	-	-	-	-
COC(=O)C[C@H]1CC[C@@H](NC(=O)C2CC2)[C@@H](CO)O1	.	-	.	-	.
Cc1csc(N/N=C/c2ccc([N+](=O)[O-])cc2)n1	?	-	-	-	-
